The source of these data is ChEMBL document CHEMBL4513146, “CO-ADD screening of Karazin Kharkiv National University (Ukraine) compounds”.

Measured potencies and affinities stand elsewhere.

One assay relates to Klebsiella pneumoniae. The conditions noted are these: Concentration 32 ug.mL-1;; ASSAY_TEST Inhibition of Bacterial Growth; detection method Absorption (OD600); MEDIA CAMHB; plate type 384well; NBS; CORNING #3640; time 18 hr.
The test system of the next assay is Candida albicans. The conditions noted are these: Concentration 32 ug.mL-1; ASSAY_TEST Inhibition of Fungal Growth; detection method Absorption (OD530).
A further assay concerns Cryptococcus neoformans. The conditions noted are these: Concentration 32 ug.mL-1; ASSAY_TEST Inhibition of Fungal Growth; detection method Resazurin; Absorption (OD600-OD570); plate type 384well; NBS; CORNING #3640. (Alamar Blue is a resazurin reagent that responds to reducing activity.)

A word on the Inhibition: it is the drop in the measured response relative to a control, in per cent.

Regarding `O=C(Cn1nc2nc(Nc3ccc(F)cc3)ccn2c1=O)N1CCCc2ccccc21`, the Inhibition in the assay on Klebsiella pneumoniae is recorded as 14.82%; in the assay with Candida albicans, 2.56%; with Cryptococcus neoformans, -7.45%.

For the molecule `Cc1cc(Br)ccc1NC(=O)Cn1nc2c(SC3CCCCC3)nccn2c1=O`, the Inhibition in the assay on Klebsiella pneumoniae is listed as 10.86%; with Candida albicans, 1.51%; in the assay on Cryptococcus neoformans, -21.25%.

Consider `CC(C)c1ccc(N(Cc2ccc(Cl)cc2)S(=O)(=O)c2cccn3cnnc23)cc1`, for which the Inhibition in the assay on Klebsiella pneumoniae is on record as 9.01%; in the assay on Candida albicans, 2.08%; with Cryptococcus neoformans, -6.18%.

On to `COc1ccccc1-n1ccn2c(SCC#N)nnc2c1=O`, for which the Inhibition in the assay on Klebsiella pneumoniae is listed as 22.72%; in the assay on Candida albicans, 4.95%; with Cryptococcus neoformans, -18.74%.

Consider `COc1cc(NC(=O)Cn2nc3c4c5c(sc4ncn3c2=O)CCCC5)cc(OC)c1`, for which the values for the Inhibition in the assay with Klebsiella pneumoniae, in the assay with Candida albicans and in the assay with Cryptococcus neoformans were 4.67%, 7.26% and -16.68%, respectively.

As for `COC(=O)c1ccc(NC(=O)Cn2nc3ccc(S(=O)(=O)C4CCCCC4)nn3c2=O)cc1`, the results for the Inhibition with Klebsiella pneumoniae, in the assay with Candida albicans and in the assay on Cryptococcus neoformans were 9.79%, 17.49% and -8.73%, respectively.

Take `CCCCn1c(=O)c2sccc2n2c(CCC(=O)Nc3ccc(OC(F)(F)F)cc3)nnc12`: the results for the Inhibition in the assay with Klebsiella pneumoniae, in the assay with Candida albicans and with Cryptococcus neoformans were 7.36%, -0.1% and -18.58%, respectively.

As for `Cc1cccc(Oc2nccn3c(=O)n(CC(=O)N4CCN(c5ccc(F)cc5)CC4)nc23)c1C`, the values for the Inhibition in the assay with Klebsiella pneumoniae, with Candida albicans and in the assay with Cryptococcus neoformans were 7.83%, -1.43% and -7.63%, respectively.

`O=C(Cn1nc2c3cc(-c4ccc(Cl)cc4)nn3ccn2c1=O)Nc1ccc2c(c1)OCCO2`: the values for the Inhibition with Klebsiella pneumoniae, with Candida albicans and with Cryptococcus neoformans were 7.68%, -1.89% and -18.54%, respectively.

Turning to `O=c1n(Cc2ccccc2F)nc2ccc(S(=O)(=O)N3CCCCCC3)cn12`, the Inhibition in the assay with Klebsiella pneumoniae was 2.58%; in the assay on Candida albicans it was 0.84%; in the assay on Cryptococcus neoformans, -9.24%.

Take `O=C(CSc1nnc2c(=O)n(-c3ccccc3)ccn12)Nc1ccc(Br)cc1F`: the Inhibition in the assay on Klebsiella pneumoniae is on record as 1.03%; in the assay on Candida albicans, 2.95%; with Cryptococcus neoformans, -12.46%.

As to `Cc1ccc(NC(=O)Cn2nc3ccc(SC(C)C)nn3c2=O)c(Cl)c1`, the Inhibition is on record as 9.56% with Klebsiella pneumoniae, 10.62% with Candida albicans and -1.74% in the assay on Cryptococcus neoformans.

Turning to `CCc1cccc(NC(=O)Cn2nc3c(SCc4ccc(Cl)cc4)nccn3c2=O)c1`, the Inhibition was 7.77% in the assay with Klebsiella pneumoniae, 22.52% in the assay on Candida albicans and -20.82% with Cryptococcus neoformans.

In the case of `O=c1c2nn(Cc3cccc([N+](=O)[O-])c3)c(=O)n2ccn1-c1ccccc1`, the Inhibition with Klebsiella pneumoniae was 9.21%; in the assay on Candida albicans, 0.04%; with Cryptococcus neoformans, -10.2%.

For `COc1ccc(NC(=O)Cn2nc3c4cc(-c5ccc(C)c(C)c5)nn4ccn3c2=O)c(OC)c1`, the values for the Inhibition in the assay with Klebsiella pneumoniae, with Candida albicans and in the assay on Cryptococcus neoformans were -0.09%, 3.53% and -22.33%, respectively.

Take `Cc1ccc(NC(=O)Cn2nc3c(N4CCOCC4)nccn3c2=O)cc1F`: the Inhibition in the assay with Klebsiella pneumoniae is listed as 7.04%; with Candida albicans, 3.27%; in the assay on Cryptococcus neoformans, -4.33%.

For the molecule `O=C(Cn1nc2c3c4c(sc3ncn2c1=O)CCCC4)Nc1ccc2c(c1)OCO2`, the Inhibition in the assay on Klebsiella pneumoniae is on record as 4.23%; in the assay on Candida albicans, 4.71%; with Cryptococcus neoformans it was -14.52%.

For `Cc1ccc(-c2cc3c4nn(CC(=O)Nc5ccc6c(c5)OCCO6)c(=O)n4ccn3n2)cc1C`, the Inhibition with Klebsiella pneumoniae is 12.57%; with Candida albicans, 1.55%; with Cryptococcus neoformans, -15.09%.

`Cc1cccc(C)c1NC(=O)CSc1nnc2ccc(C(=O)Nc3cccc(F)c3)cn12`: the Inhibition with Klebsiella pneumoniae is on record as 10.23%; in the assay with Candida albicans it was 10.31%; in the assay on Cryptococcus neoformans, -3.65%.

On to `COc1ccc(CN(c2ccc(C(C)C)cc2)S(=O)(=O)c2cccn3cnnc23)cc1`, for which the figures for the Inhibition in the assay on Klebsiella pneumoniae, in the assay with Candida albicans and in the assay with Cryptococcus neoformans were 7.8%, 1.9% and -7.62%, respectively.

As for `Cc1c(Cl)cccc1NC(=O)Cn1nc2c3c4c(sc3ncn2c1=O)CCCCC4`, the results for the Inhibition in the assay with Klebsiella pneumoniae, with Candida albicans and with Cryptococcus neoformans were 9.28%, 4.44% and -27.44%, respectively.

On to `COC(=O)c1ccc(NC(=O)Cn2nc3c4sc(N5CCCC5)nc4ncn3c2=O)cc1`, for which the Inhibition in the assay with Klebsiella pneumoniae is reported as -7.74%; in the assay on Candida albicans, 1.38%; in the assay with Cryptococcus neoformans it was -4.89%.

For the molecule `COc1ccc(NC(=O)CSc2nnc3c(=O)n(-c4cccc(F)c4)ccn23)cc1OC`, the Inhibition is 7.43% in the assay with Klebsiella pneumoniae, 3.49% with Candida albicans and -8.06% in the assay on Cryptococcus neoformans.

Consider `COc1ccc(CNC(=O)Cn2nc3c4cc(-c5ccc(C)c(C)c5)nn4ccn3c2=O)cc1`, for which the figures for the Inhibition in the assay with Klebsiella pneumoniae, in the assay with Candida albicans and with Cryptococcus neoformans were 7.73%, 11.15% and -12.47%, respectively.

For the molecule `Cc1nnc2ccc(S(=O)(=O)N(Cc3cccc(F)c3)c3ccc(F)c(F)c3)cn12`, the Inhibition with Klebsiella pneumoniae is listed as 2.49%; in the assay with Candida albicans, 1.97%; with Cryptococcus neoformans, -11.8%.

Turning to `Cc1ccc(Oc2nccn3c(=O)n(CC(=O)Nc4cccc(Br)c4)nc23)cc1`, the Inhibition in the assay with Klebsiella pneumoniae is recorded as 11.55%; in the assay with Candida albicans it was 24.3%; with Cryptococcus neoformans, -18.68%.

Regarding `NC(=O)CSc1nnc2c(=O)n(-c3ccccc3)ccn12`, the Inhibition in the assay on Klebsiella pneumoniae is recorded as 15.37%; in the assay with Candida albicans it was 2.06%; with Cryptococcus neoformans, -20.31%.

`Cc1ccc(NC(=O)Cn2nc3c(SC4CCCCC4)nccn3c2=O)cc1`: the results for the Inhibition in the assay on Klebsiella pneumoniae, with Candida albicans and in the assay on Cryptococcus neoformans were 5.75%, -2.16% and -28.82%, respectively.

With `COc1ccc(CNC(=O)Cn2nc3c(SC4CCCCC4)nccn3c2=O)cc1`, the figures for the Inhibition in the assay with Klebsiella pneumoniae, in the assay with Candida albicans and with Cryptococcus neoformans were 14.45%, 17.79% and -15.36%, respectively.

In the case of `O=S(=O)(c1ccc2nncn2c1)N(Cc1cc(F)cc(F)c1)c1cc(F)cc(F)c1`, the Inhibition was -2.94% with Klebsiella pneumoniae, 0.05% in the assay on Candida albicans and -3.18% in the assay on Cryptococcus neoformans.

Consider `O=S(=O)(c1cccn2c(SCc3c(F)cccc3Cl)nnc12)N1CCCC1`, for which the Inhibition is 5.57% in the assay on Klebsiella pneumoniae, -0.64% with Candida albicans and -6.69% in the assay on Cryptococcus neoformans.
